MCL1-BIM inh = inhibitors of MCL1 binding to BIM-BH3, primary screen, biochemical, fluorescence polarization | inhibition, % at 10.9 µM | GST-MCL1 / FITC-Bim-BH3 fluorescence polarization | Induced myeloid leukemia cell differentiation protein Mcl-1 (Homo sapiens), Q07820 | 320,000 tested, 0.68% active;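 active means inhibition above the mean inhibition of all tested compounds plus 3 SD, set per campaign, cut at about 40% in these data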;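 further: 0% = DMSO wells and 100% = unlabeled Bim-BH3 peptide control; higher means more loss of mP so more displacement of Bim peptide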
Bcl-xL primary = inhibitors of human Bcl-xL, primary screen, biochemical, fluorescence polarization, HTS; GST-Bcl-xL / FITC-Bim BH3 peptide fluorescence polarization; inhibition, % at 10.9 µM; 320,000 tested, 0.7% active; Bcl-2-like protein 1 (Homo sapiens), Q07817; AID 2129, 2009;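 active means inhibition above the mean of all tested compounds plus 3 SD, cutoff set per campaign, cut at about 30% in these data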;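 further: 0% = DMSO wells and 100% = unlabeled Bim-BH3 peptide competitor; inhibitors lower millipolarization by displacing the labeled peptide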
GLD-1 TGE inh = GLD-1/TGE RNA complex disruptors, primary screen, biochemical, fluorescence polarization. Female germline-specific tumor suppressor gld-1 (Caenorhabditis elegans), Q17339. purified GLD-1 + fluorescein TGE RNA. inhibition, % at 5.96 µM. 320,000 tested, 0.44% active. AID 2280, 2010;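 active means percent inhibition above a per-plate cutoff, the plate mean of test compounds plus 3 SD, cut at about 30% in these data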;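 further: 0% = DMSO wells with GLD-1 and probe and 100% = wells lacking GLD-1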
Target sequence (Q17339 whole entry, looked up): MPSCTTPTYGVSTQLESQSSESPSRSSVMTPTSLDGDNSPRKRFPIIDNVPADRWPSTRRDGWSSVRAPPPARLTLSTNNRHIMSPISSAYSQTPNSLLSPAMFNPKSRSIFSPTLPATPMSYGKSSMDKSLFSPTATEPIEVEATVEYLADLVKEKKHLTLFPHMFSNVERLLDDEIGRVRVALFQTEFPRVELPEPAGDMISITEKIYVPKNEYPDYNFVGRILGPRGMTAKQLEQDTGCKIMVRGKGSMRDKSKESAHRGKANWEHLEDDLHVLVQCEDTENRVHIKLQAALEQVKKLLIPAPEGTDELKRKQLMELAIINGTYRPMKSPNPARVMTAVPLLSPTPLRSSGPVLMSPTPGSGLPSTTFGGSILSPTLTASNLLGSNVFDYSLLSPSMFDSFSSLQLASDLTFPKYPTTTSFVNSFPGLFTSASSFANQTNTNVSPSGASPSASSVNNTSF
LANA-H2B inh = blockers of LANA interaction with H2A/H2B – biochemical, FP readout, HTS, primary screen. Protein LANA1 (Human herpesvirus 8 type P (isolate GK18)), Q9QR71. cell-free LANA-H2A/H2B peptide, fluorescence polarization. AID 2629, 2010. inhibition, % (no concentration beside the values). 320,000 tested, 0.6% active; in the data active means inhibition mostly above about 10%, no sharp cut-off; inactive means mostly below about 6.7%
MEX-5 binding = MEX-5 zinc finger RNA-binding disruptors – biochemical, C. elegans, fluorescence polarization, MLPCN library, primary screen. activity score (negative = inhibition of binding), % at 10 µM. MEX-5/FITC-TCR2 RNA binding; stronger effect = lower value. 300,000 tested, 0.38% active. Zinc finger protein mex-5 (Caenorhabditis elegans), Q9XUB2;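 active means inhibition past about -25% in most replicates, and total fluorescence under double the plate's negative control median, limit read from the data; inconclusive means replicates evenly split on the limit, or fluorescence at least double controls; inactive means too little inhibition in most replicates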;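 further: 0% = DMSO and -100% = 5 µM competing unlabeled TCR2 RNA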
Yeast superoxide = reduction of superoxide in aged yeast, primary screen, HTS; S. cerevisiae aged cells, superoxide DHE fluorescence; stronger effect = lower value; superoxide response (% of plate mean), % at 10 µM; 330,000 tested, 0.18% active; AID 2690, 2010;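 active means superoxide response under a set limit, about three screen SD below normal, cut at about 65% in these data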;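 further: yeast aged for seven days with compound at 30 °C before DHE staining; 100% = average MFI of all compound-treated wells on the plate with controls excluded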
Bcl-xL conf = Bcl-xL inhibitors blocking Bim BH3 binding, confirmation, counter-screen for MCL1 inhibitor project, biochemical, fluorescence polarization. shares compounds with MCL1-BIM inh. GST-Bcl-xL / FITC-Bim BH3 peptide FP binding. inhibition, % at 10.9 µM. 1,700 tested, 54% active. AID 2166, 2009;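 active means inhibition above a cutoff equal to the mean inhibition of all tested compounds plus 3 SD, cut at about 30% in these data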;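 further: 0% = DMSO wells and 100% = unlabeled Bim BH3 control peptide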
MCL1 BIM confirm = inhibitors of MCL1 binding to BIM-BH3, confirmation, biochemical, fluorescence polarization, triplicate; 1,700 tested, 61% active; shares compounds with MCL1-BIM inh; GST-MCL1 / FITC-Bim-BH3 fluorescence polarization; AID 2168, 2009; inhibition, % at 10.9 µM;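 active means inhibition above the average of all tested compounds plus 3 SD, cut at about 40% in these data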;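 further: 0% = DMSO wells and 100% = unlabeled Bim-BH3 control peptide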
Starred values were filed as active, the others as inactive; ? = inconclusive; · = no result given; + = active, no number. Hits are enriched below; roughly 1.9% of the tested compounds scored in any of these assays.

SMILES	MCL1-BIM inh	Bcl-xL primary	GLD-1 TGE inh	LANA-H2B inh	MEX-5 binding	Yeast superoxide	Bcl-xL conf	MCL1 BIM confirm
CCCN1CCC2(CC1)C(C#N)=C(N)Oc1c2sc2nc(C)cc(C)c12	70*	69*	30	3	-1	104	45*	46*
O=C1Nc2ccccc2/C1=C/c1cnc(-c2ccccc2)[nH]1	162*	138*	73*	-3	-10	90	102*	117*
CN(C)c1ccc(/C=N/NC(=O)c2cc(-c3ccc4c(c3)OCO4)n[nH]2)cc1	6	6	1	-5	1	107	·	·
N#Cc1cccc(NC(=O)CNc2cccc(S(=O)(=O)N3CCCCC3)c2)c1	1	3	8	2	0	89	·	·
c1ccc(CN(Cc2ccccc2)c2nn[nH]n2)cc1	46*	4	-9	10	-1	86	4	8
Cc1c(N)cccc1N	52*	69*	-34	123*	·	87	28	29
COc1ccc(NC(=S)N(CCc2c(C)[nH]c3ccc(C)cc23)Cc2cccs2)cc1	5	-3	9	1	3	124	·	·
CN1C(=O)NC(c2ccccc2[N+](=O)[O-])C2=C1CCCC2=O (stereo unspecified)	+	+	+	18	-80*	112	154*	177*
Cc1cc(=O)oc2c(CN3CCC(C)CC3)c(O)c(Cl)cc12	142*	105*	119*	6	-40*	111	80*	113*
COc1ccc(COC(=O)c2ccc(C)c(S(=O)(=O)N3CCOCC3)c2)cc1F	0	1	2	3	-2	106	·	·
O=C1C(=Cc2ccc(Br)o2)C(=O)c2ccccc21	92*	47*	6	-3	·	110	43*	64*
Cn1c(Cn2c(=O)sc3ccccc32)nnc1SCC(=O)NC1CCCCC1	2	0	9	-1	2	96	·	·
Cc1nc2ccccc2n2c(O)c(CC(=O)O)cc12	+	+	137*	27*	?	91	190*	+
O=C(CN(c1ccccc1)S(=O)(=O)c1ccc(F)cc1)NC1CCCCCC1	-2	6	0	-1	-3	107	·	·
O=C1c2ccccc2-c2onc3ccc(Oc4ccccc4)c1c23	61*	63*	37*	0	-15	111	20	25
Cn1nc([N+](=O)[O-])c(C(C#N)c2nc3ccccc3n2C)c(Cl)c1=O (stereo unspecified)	91*	79*	51*	1	-28*	110	84*	90*
Cc1ccc(S(=O)(=O)N2CCCCC2)cc1C(=O)N1CCCC1	1	3	-1	8	1	90	·	·
CCCCN1Cc2c(nc3cc(-c4ccco4)[nH]n3c2=O)C1=O	66*	29	-11	6	-4	114	37*	51*
O=C(Nc1ccc(S(=O)(=O)N2CCCC2)cc1)C1CC(=O)N(CCc2ccc(F)cc2)C1 (stereo unspecified)	-8	4	2	2	·	108	·	·
Cc1noc(/C=C/N(C)C)c1S(=O)(=O)N1CCCC(C(=O)N2CCCCC2)C1 (stereo unspecified)	66*	72*	32*	9	-1	150	17	8
CC1CCN(CC(=O)NCc2ccco2)CC1	68*	2	1	0	2	117	6	-5
O=C(NNC(=O)c1ccccc1F)c1cccc(-n2cccc2)c1	65*	7	-1	1	-3	95	23	92*
Cc1noc(C)c1CSCC(=O)N(C)CC(=O)Nc1ccccc1Cl	3	2	-2	3	2	95	·	·
COc1cc(Cl)c(C)cc1NC(=O)CN(C)C1CCS(=O)(=O)C1 (stereo unspecified)	·	·	0	-4	·	87	·	·
Cc1ccccc1OCc1nnc(SCC(=O)NCc2ccco2)n1C	4	1	5	0	0	92	·	·
SMILES	MCL1-BIM inh	Bcl-xL primary	GLD-1 TGE inh	LANA-H2B inh	MEX-5 binding	Yeast superoxide	Bcl-xL conf	MCL1 BIM confirm
COc1cc(Nc2ncnc(N)n2)cc(OC)c1OC	2	-5	5	3	-1	102	·	·
Cn1nnnc1SCC(=O)Nc1ccccc1-c1ccccc1	6	7	-4	1	0	97	·	·
O=C(N/N=C/c1sc(=O)[nH]c1-[n+]1ccc2ccccc2c1)c1ccccc1[O-]	178*	156*	165*	0	-14	98	31*	32
CN1CCc2c(sc3c2C(=O)NC(c2ccccn2)N3)C1 (stereo unspecified)	66*	64*	37*	-1	-51*	120	41*	52*
CCC[C@H]1NC(=O)[C@H](C)N(C)C(=O)C(C)(C)C(=O)C(C)NC(=O)[C@H](Cc2ccc(OC)cc2)N(C)C(=O)[C@H](C(C)C)N(C)C(=O)CNC(=O)[C@H](CC(C)C)N(C)C(=O)CNC(=O)[C@H]([C@@H](C)CC)OC(=O)[C@H]1C (stereo partly specified)	·	·	5	·	·	78	·	·
CCC(=O)N1CCN(c2ccc(NC(=O)c3cccs3)cc2)CC1	42*	3	0	0	-2	94	1	-6
O=C(C1=C(O)C(=O)N(c2ncccn2)C1c1cccc(Cl)c1)c1ccco1 (stereo unspecified)	2	9	7	0	-2	110	·	·
COc1ccc(CN2C(=O)Cc3c2nc(N)c2c(N)nc(N4CCCCC4)c(C#N)c32)cc1	66*	45*	16	-2	-3	132	6	-4
Oc1c(Br)cc(Br)cc1/C=N/n1c(-c2ccccc2)n[nH]c1=S	0	-18	-3	-2	4	97	·	·
Clc1ccccc1C1=CC(c2ccco2)n2ncnc2N1 (stereo unspecified)	50*	49*	21	4	-9	79	34*	44*
O=c1cc[nH]c2c1ccc1cccnc12	-5	-3	3	2	-3	91	·	·
Cc1ccc([C@@H]2C3COCC=C3C(C#N)=C(N)C2(C#N)C#N)o1 (stereo partly specified)	105*	96*	78*	·	-22	77	71*	74*

Screening data (PubChem BioAssay)
